# From PubChem BioAssay
# L3MBTL1 block – inhibitors of human L3MBTL1; Potency, µM (doses to about 57.1 µM), most hits filed as inhibitors; AlphaScreen L3MBTL1–H3K9me1 peptide binding; Q9Y468; hit rate 0.66% among 230,000; note: nearly all actives have a fitted effect of over 60% in size
#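 Read-out is AlphaScreen signal from streptavidin donor and nickel chelate acceptor beads (10 ug/mL final each) bridging L3MBTL1 (50 nM) and biotinylated K9-monomethylated H3(1-15) peptide (75 nM), after 30 min compound exposure at room temperature.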
# JMJD2A Tudor inh – blocks the human JMJD2A Tudor domain. O75164. AlphaScreen JMJD2A-Tudor / H3K4me3 peptide binding. Potency, µM (titrated, usually from 114 µM), usual class: inhibitors. hit rate 4.4% among 390,000. AID 504339; note: nearly all actives have a fitted effect of over 50% in size
# PI5P4Ka inh – inhibitors of human PI5P4K alpha; PI5P4Kalpha enzyme, ADP-Glo luminescence, 60 min; hits give low values; max response, %; hit rate 1.2% among 330,000; AID 652105; active = max response of -50% or lower; inconclusive = between -30% and -50%; inactive = -30% or higher; note: value at the top dose of about 77 µM
#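 Reactions run in 0.038 M HEPES pH 7.4, 0.28 mM EGTA, 0.1% CHAPS and 5% DMSO, with PI5P4Kalpha, substrate, compound and 5 microM ATP final, one hour at room temperature. Readout is ADP-Glo luminescence.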
# HP1b chromo inh – blocks HP1-beta chromodomain binding to methylated histone tails. P83916. AlphaScreen HP1-beta / biotin-H3K9me3 peptide binding. Potency, µM (highest dose often 114 µM), actives largely listed as inhibitors. hit rate 0.56% among 390,000. AID 540317; note: nearly all actives have a fitted effect of over 70% in size
#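 Compound inhibition of the preformed complex between 50 nM HP1-beta and 50 nM biotinylated H3K9me3 peptide was read by AlphaScreen. Buffer was PBS pH 7.4 with 0.01% Tween-20. Incubations ran 30 min at room temperature, with 10 ug/mL donor/acceptor beads.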
# BAZ2B block – inhibitors of human BAZ2B bromodomain; AlphaScreen BAZ2B-H3K14Ac peptide displacement; hit rate 4.4% among 360,000; Potency, µM (top dose mostly 114 µM), usual class: inhibitors; note: nearly all actives have a fitted effect of over 60% in size
#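 AlphaScreen displacement of biotin-H3(5-23)K14Ac peptide (50 nM final) from BAZ2B (50 nM final) in PBS pH 7.4, 0.01% Tween-20; complex preformed 30 min RT, then compounds (top 110 uM) 30 min RT, beads 20 min dark.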
# JMJD2E inh – JMJD2E (human) inhibition | JMJD2E catalytic domain, FDH-coupled NADH fluorescence (FDH is formaldehyde dehydrogenase) | Potency, µM (doses to about 57.1 µM), usual class: inhibitors | hit rate 1.6% among 230,000 | AID 2147; active = well fitted inhibition curve with a large enough effect, not every such curve was filed as active; inconclusive = small, poorly fitted or top-dose-only effect, or another doubt; inactive = no such curve, though single readings can be large or run the other way; note: nearly all actives have a fitted effect of over 50% in size
# A number is an active result; – = inactive; ? = inconclusive; · = not tested or not shown; [ ] = dose if it differs, or a comment. Shown are actives, neighbours in structure and some others; about 5.7% of the full set was active somewhere. Unless noted, calls come from the whole dose curve; as a rule, active = well fitted inhibition curve with a large enough effect; inconclusive = small, poorly fitted or top-dose-only effect; inactive = no such curve, though single readings can be large or run the other way.
SMILES,L3MBTL1 block,JMJD2A Tudor inh,PI5P4Ka inh,HP1b chromo inh,BAZ2B block,JMJD2E inh
OCc1ccccc1OCCCN1CCC(Cc2ccccc2)CC1,–,22µM,–,?,?,·
O=C1N=C(N2CCN(c3ccccc3)CC2)S/C1=C/c1ccco1,–,?,–,–,45µM,–
Cc1ccc(CNc2ncnc3ccc(-c4ccc5c(c4)OCO5)cc23)o1,·,44.7µM,·,·,·,·
CCN(CC)C(=O)CSC1=C(C#N)C(c2cccs2)C=C(C)N1 (configuration not stated),–,56µM,–,–,–,?
N#C/C(=C\C=C\c1ccccc1[N+](=O)[O-])c1nc(-c2ccc3c(c2)OCO3)cs1,–,–,·,–,–,–
CCc1ccc(NC(=O)CC(c2cc(OC)c(OC)c(OC)c2)N2Cc3ccccc3C2=O)cc1 (configuration not stated),·,–,·,–,–,·
O=C(NCC1CCCO1)c1c[nH]c2ccc(S(=O)(=O)Nc3cccc(C(F)(F)F)c3)cc2c1=O (configuration not stated),·,–,·,–,–,·
Cc1ccc(C)c(CNC(=O)c2ccc3c(c2)nc2n3CCCCC2)c1,·,–,·,–,–,·
Oc1c(Br)cc(C2N=C(c3ccccc3Cl)NO2)cc1Br (configuration not stated),–,40µM,?,?,–,–
C#CCOCCOCCOCCNc1nc(N2CCN(C(=O)[C@H]([C@@H](C)CC)n3cc([C@@H](N)CO)nn3)CC2)nc(N2CCN(C(=O)[C@H](CCCCN)n3cc([C@@H](N)C(C)CC)nn3)CC2)n1 (some centres not stated),–,50µM,–,–,50µM,–
CCOC(=O)c1c(C)n(S(=O)(=O)c2ccc(C)cc2)c2ccc(NS(=O)(=O)c3ccc(C)cc3)cc12,·,–,·,–,–,·
Cn1c(CN2CCOCC2)nc2cc(NC(=O)COc3ccccc3)ccc21,–,56.2µM,–,–,–,–
O=c1cc(-c2ccccc2O)oc2c(O)c(O)ccc12,·,·,·,·,·,11.2µM
Cc1cccc(OCC(=O)NC(=S)N2CCCc3ccccc32)c1,–,50µM,·,?,45µM,–
Oc1ccc(-c2csc(Nc3ccccn3)n2)cc1O,?,56µM,?,14µM,40µM,·
N#C/C(=C\c1ccccc1[N+](=O)[O-])c1nc(C2CC2)cs1,?,32µM,–,?,28µM,–
O=C(c1ccc(NC(=S)NCc2ccc(Cl)cc2)cc1)N1CCCCC1,–,–,–,–,–,–
O=C1/C(=C/c2cccs2)SC(=S)N1CCC(=O)N1CCCCC1CCO (configuration not stated),·,?,–,–,22µM,·
COc1ccc(N=C2S/C(=C\c3ccc(N4CCOCC4)o3)C(=O)N2CCc2c[nH]c3ccccc23)cc1,–,·,·,·,40µM,–
CCOC(=O)C1CCN(Cc2ccc(OC)c(OCc3ccccc3)c2)CC1,–,–,–,–,56µM,·
COc1ccccc1/C=C/C=N/n1c(-c2ccc(C)cc2)n[nH]c1=S,–,–,–,–,–,–
O=C(CN1C(=O)NC2(CCSC2)C1=O)NCc1ccccc1 (configuration not stated),–,–,–,–,–,–
O=C1C(SCCO)=C(SCCO)C(=O)c2ccccc21,?,8.9µM,-107,?,?,?
O=C(CN1CCN(S(=O)(=O)c2ccccc2F)CC1)NC1CCCC1,–,–,–,–,–,–
O=C(O)c1ccc2c(c1)S(=O)(=O)c1ccccc1C2=O,·,–,-74,–,–,·
SMILES,L3MBTL1 block,JMJD2A Tudor inh,PI5P4Ka inh,HP1b chromo inh,BAZ2B block,JMJD2E inh
CC(C)(c1ccccc1)c1ccc(OCC(O)CNC2CCN(Cc3ccccc3)CC2)cc1 (configuration not stated),–,2.8µM,–,?,50µM,10µM
CCCCC(=O)Nc1sc(C(=O)N(CC)CC)c(C)c1C(=O)OC,–,70.8µM,–,?,–,–
N#Cc1nc(Nc2ccc(-c3ccccc3)cc2)nc(NC2CCCC2)n1,·,–,·,·,·,·
C[C@]12C[C@@](C)(C=C1/C=C/c1ccc(F)cc1)C(=O)C[C@H]2c1ccc(F)cc1,·,·,·,·,·,–
COc1ccc(C2C=C(c3ccc(Cl)cc3)Nc3nc(-c4ccc(Cl)cc4)nn32)cc1 (configuration not stated),·,–,·,–,?,·
O=C(Nc1ccc2c(c1)OCO2)c1c[nH]c(=O)n(-c2ccc(F)cc2)c1=O,·,?,–,–,35µM,·
O=Cc1cccc(OCc2cn(CC(=O)c3ccc(O)cc3)nn2)c1,·,·,–,·,·,·
CCN(CC)S(=O)(=O)c1cccc(C(=O)NCCc2ccccc2)c1,·,–,·,–,·,·
COc1ccc(C(=O)N(Cc2ccccc2)Cc2ccccc2)c(O)c1,·,–,·,·,·,·
Cc1ccccc1C=O,–,–,–,–,–,·
Cc1cc(C)n(NC(=S)NC2CCCC2)c(=O)c1C#N,–,11µM,–,–,–,–
COc1cc(/C=C2\C(C)=C(C#N)c3nc(N)c(C#N)c(C)c32)ccc1OCC(=O)O,?,–,–,–,56µM,?
Cc1ccc(C(C)C)c(OCC(=O)NCC2(N3CCOCC3)CCCCC2)c1,·,–,·,–,–,·
COc1cc(CCc2ccccc2)c(C(=O)O)c(O)c1C/C=C(/C)CCC=C(C)C,–,79µM,–,–,·,·
CCOC(=O)[C@]12CCC=C1N(CCC1=CCCCC1)C(=O)[C@H](CC(=O)NCc1ccc(OC)c(OC)c1)C2,·,·,–,·,·,·
Cc1ccc(OCC(=O)Nc2sc3c(c2C(N)=O)CCCC3)c(C(C)(C)C)c1,·,–,·,–,–,·
CCC(=O)Nc1nc(C)c(-c2csc(Nc3ccccn3)n2)s1,–,?,–,–,40µM,?
NS(=O)(=O)c1ccc(NC(=O)COC(=O)c2ncc(Cl)c(Cl)c2Cl)cc1,–,–,–,–,·,·
O=C(COc1ccc2c(c1)CCC2)N1CCc2ccccc21,–,40µM,?,?,–,–
O=C(O)C(CCCCN1C(=O)c2ccccc2C1=O)N1C(=O)c2ccccc2C1=O (configuration not stated),–,–,–,–,89µM,–
Cc1ccccc1Nc1c(-c2ccc(N3CCOCC3)cc2)nc2ccccn12,·,28µM,·,?,18µM,·
CCN1C=C(Cc2ccccc2C)C2=C(C1)C(c1ccccc1C)C(C#N)=C(N)O2 (configuration not stated),·,56µM,–,?,45µM,?
N#C/C(=C\c1ccccc1)C(=O)N1CCC(C(N)=O)CC1,·,–,–,–,–,·
CC(C)(C)OC(=O)Cc1nnc(C(C(=O)OCc2ccccc2)c2ccccc2)s1 (configuration not stated),·,–,·,·,·,·
COc1cccc(/C=C2\SC(=S)N(CCCC(=O)N3CCCC3)C2=O)c1,·,45µM,–,?,32µM,·
SMILES,L3MBTL1 block,JMJD2A Tudor inh,PI5P4Ka inh,HP1b chromo inh,BAZ2B block,JMJD2E inh
O=C1c2cccnc2C(=O)N1Cc1ccc(S(=O)(=O)N2CCOc3ccc(Cl)cc32)cc1,·,–,–,–,?,·
C=CCc1ccccc1OCC(O)CN1CCN(c2ccc(C)cc2)CC1 (configuration not stated),–,3.5µM,·,?,28µM,?
CCOC(=O)C(C)Nc1ncnc2onc(C)c12 (configuration not stated),·,–,·,–,–,·
CCOC(=O)c1sc(N)c(C(=O)OC)c1C,–,–,–,–,–,?
O=C(NCc1ccccn1)C(F)(F)C(F)(F)C(=O)NCc1ccccn1,–,–,–,–,–,–
CN(C)CCCNC(=O)C[C@H]1C[C@H](C(=O)N2CCCCC2)[C@@]2(C)c3[nH]c4cc(-c5ccco5)ccc4c3CCN2C1=O,–,?,–,–,·,·
